# Assay results published in PubChem BioAssay.
# Calls of active or inactive are those of the source. Unless noted, no rule for the calls is given here.
# Key:
# [1] = tested on: Wnt5a (protein binding on small-molecule microarray); test: Wnt5a binders on small-molecule microarray, primary screen, biophysical, 635/667 nm fluorescence (AID 1142); settings: 635 nm fluorescence, higher = more signal;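 also: fluorescence read at 667 nm with signal to noise per printed feature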
# [2] = cell viability in Huh7 cells, primary screen, cytotoxicity control for HCV replication inhibitor project, CellTiter-Glo luminescence, basal, 48 h (AID 1143); settings: Huh7 HCV replicon, higher = more signal, called active from +8 up or from −8 down;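 also: Huh7 hepatoma cells carrying a hepatitis C replication reporter with no stimulus; test concentration not given here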
# [3] = P. aeruginosa biofilm formation inhibitors, primary screen, PAO1 strain, BacTiter-Glo luminescence, LB-PBS (AID 1144); settings: 12 h, higher = more signal
# [4] = CREB reporter modulators without forskolin, primary screen, cell-based, PC12, CRE-LacZ reporter, unstimulated (AID 1145); settings: no forskolin, luminescence, 4.5 h, higher = more signal, called active from +8 up or from −8 down
# [5] = CREB reporter modulators under forskolin, primary screen, cell-based, PC12, CRE-LacZ reporter, forskolin-stimulated (AID 1146); settings: luminescence, 4.5 h, higher = more signal, called active from +8 up or from −8 down;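 also: PC12 cells with 6xCRE LacZ reporter stimulated by forskolin 10 µM; beta-galactosidase reporter signal reflecting CREB driven transcription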
# [6] = target: Streptavidin (Streptomyces avidinii) (UniProt P22629); test: streptavidin binders on small-molecule microarray, primary screen, artefact control for SMM compound annotation, biophysical, 635/667 nm fluorescence (AID 1147); settings: streptavidin binding, higher = more signal;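 also: signal reflects streptavidin binding to arrayed compounds as a control protein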
# Streptavidin (Streptomyces avidinii), sequence (P22629 whole entry, looked up): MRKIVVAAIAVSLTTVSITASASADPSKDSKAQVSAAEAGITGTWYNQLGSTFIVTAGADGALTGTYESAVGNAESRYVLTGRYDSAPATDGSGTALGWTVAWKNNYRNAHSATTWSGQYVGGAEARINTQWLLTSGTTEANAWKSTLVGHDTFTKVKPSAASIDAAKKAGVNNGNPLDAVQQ
# [7] = small-molecule binders of probe aInhba, primary screen, biochemical, small-molecule microarray, 635/667 nm fluorescence (AID 1148); settings: higher = more signal;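 also: score merges 667nm spot fluorescence with signal-to-noise for antibody binding to printed compounds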
# Torsin-1A (Homo sapiens) [8] = target: Torsin-1A (Homo sapiens) (UniProt O14656); test: torsin A binders from cell lysate, primary screen, small-molecule microarray, wild-type, 635/667 nm (AID 1149); settings: COS7 hTOR1A-WT lysate, 635 nm fluorescence, higher = more signal
# Torsin-1A (Homo sapiens), sequence (O14656 whole entry, looked up): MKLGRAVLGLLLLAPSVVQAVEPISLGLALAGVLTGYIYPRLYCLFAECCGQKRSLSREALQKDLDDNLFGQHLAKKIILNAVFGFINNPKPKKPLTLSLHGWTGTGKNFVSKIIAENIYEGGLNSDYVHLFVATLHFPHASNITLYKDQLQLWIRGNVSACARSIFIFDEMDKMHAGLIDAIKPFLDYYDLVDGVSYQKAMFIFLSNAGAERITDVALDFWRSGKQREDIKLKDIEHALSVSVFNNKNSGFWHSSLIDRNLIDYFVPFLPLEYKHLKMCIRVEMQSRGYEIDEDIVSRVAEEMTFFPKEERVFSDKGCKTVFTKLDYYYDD
# Torsin-1A (Homo sapiens) [9] = target: Torsin-1A (Homo sapiens) (UniProt O14656); test: small-molecule binders of mutant TOR1A in lysate, primary screen, cell lysate, small-molecule microarray, COS7 lysate, 635/667 nm fluorescence (AID 1150); settings: COS7 hTOR1A mutant lysate, 635 nm fluorescence, higher = more signal;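 also: score pools 667 nm emission and signal to noise measuring lysate protein binding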
# [10] = tested on: Sonic hedgehog protein (Shh); test: small-molecule binders of Shh protein, primary screen, biochemical, small-molecule microarray, 635/667 nm fluorescence (AID 1151); settings: small-molecule microarray binding, 635 nm fluorescence; higher = more signal;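 also: Shh protein binding to compounds spotted on small-molecule microarray slides; score combines spot fluorescence intensity with signal-to-noise across triplicate slides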
Structure (SMILES),composite z-score [1],z-score [2],z-score [3],z-score [4],z-score [5],composite z-score [6],composite z-score [7],composite z-score (Torsin-1A (Homo sapiens) [8]),composite z-score (Torsin-1A (Homo sapiens) [9]),composite z-score [10]
COC(=O)[C@@]1(Cc2ccccc2)[C@H]2c3cc(C(=O)N4CCCC4)n(Cc4ccccn4)c3C[C@H]2CN1C(=O)c1ccccc1,1.25,-1.5 (inactive),-1.42 (inactive),0.201 (inactive),1.06 (inactive),1.02,0.74,0.671,1.91,-0.369
COC(=O)CC=C[C@@H](C)[C@@H](C=NO[C@@H](C)c1cc(-c2c(C)cc(C)cc2C)no1)OC,-0.828,-2.12 (inactive),-0.726 (inactive),2.71 (inactive),-0.254 (inactive),-0.432,-0.249,-2.2,-2.18,-1.46
COC(=O)[C@H](C)NC(=O)[C@@H](C)CO,0.174,-0.76 (inactive),0.06 (inactive),-0.432 (inactive),0.17 (inactive),0.733,-0.0313,0.927,0.461,0.575
CO[C@H]1O[C@H](CO)[C@@H](OC(=O)Nc2ccc3c(c2)OCO3)[C@H](OC(=O)Nc2ccccc2-c2ccccc2)[C@@H]1OC(=O)Nc1ccccc1-c1ccccc1,0.492,-3.03 (inactive),-0.176 (inactive),0.54 (inactive),-0.528 (inactive),1.08,0.124,0.957,1.17,0.672
CO[C@H]1COC(=O)CC=C[C@H](C)[C@@H](NS(=O)(=O)c2ccc(C)cc2)COC(=O)CC=C[C@@H]1C,0.0341,-1.82 (inactive),-0.63 (inactive),-0.971 (inactive),-0.562 (inactive),-0.0767,-0.127,0.693,0.722,0.936
CO[C@H]1O[C@H](CO)[C@@H](OC(=O)Nc2ccc(C#N)cc2)[C@H](OC(=O)c2cc3ccccc3[nH]2)[C@H]1OC(=O)c1cc2ccccc2[nH]1,0.436,-3.88 (inactive),-2.05 (inactive),0.484 (inactive),-1.03 (inactive),0.779,-0.0011,0.91,1.36,0.746
COC(=O)[C@H](C)NC(=O)CCC1CC(OC(=O)NCc2ccc3c(c2)OCO3)CC2(CCCC(COC(=O)NCCOc3ccccc3)O2)O1 (stereo not given in full),0.12,-1.55 (inactive),-1.53 (inactive),-0.349 (inactive),-0.422 (inactive),0.607,-0.128,0.248,0.492,1.67
C=CCC(OC(C)=O)[C@@H]1[C@@H](N(Cc2cc3ccccc3o2)C(=O)Cc2ccc(F)cc2)c2cc(OCCCO)ccc2N1C(=O)Cc1ccc(OC)cc1 (stereo not given in full),-0.368,-0.276 (inactive),0.00133 (inactive),1.27 (inactive),0.515 (inactive),0.0444,-0.045,-0.499,-0.522,0.603
O=C1C2=CC[C@H]3C(=O)N(Cc4ccc5c(c4)OCO5)C(=O)[C@H]3[C@H]2[C@H](O)[C@@H]2O[C@H]12,-0.0194,0.279 (inactive),-0.0992 (inactive),-0.385 (inactive),-0.454 (inactive),0.57,-0.0933,0.475,0.677,0.495
COc1ccc(COC(=O)NN=C2C[C@@H](O)[C@@H](O)[C@@H]3[C@@H]4C(=O)N(c5ccc(F)cc5F)C(=O)[C@@H]4CC[C@@H]23)cc1,-0.207,0.0335 (inactive),1.02 (inactive),1.61 (inactive),-0.0874 (inactive),0.509,-0.0762,-0.372,0.389,-1.13
COC(=O)[C@@H]1CC[C@H](C)[C@@H](c2ccc(C)cc2)N1C(=O)c1ccc(C=NOC[C@@H](O)COCc2ccco2)cc1,-0.523,-1.83 (inactive),1.18 (inactive),5.89 (inactive),-0.309 (inactive),-1.24,-0.341,-1.72,-2.05,-0.334
CCc1cc2c(nc1CC)CCN(CCC(C)=NOC[C@@H](O)COCc1ccco1)C2,0.391,-0.112 (inactive),0.132 (inactive),2.16 (inactive),0.785 (inactive),0.536,0.149,3.95,3.64,2.31
O=C1[C@H]2[C@H]3[C@H](O)[C@H](O)CC(=NO[C@@H]4O[C@H](CO)[C@@H](O)[C@H](O)[C@H]4O)[C@H]3CC[C@H]2C(=O)N1Cc1ccccc1,0.927,-0.871 (inactive),0.641 (inactive),-0.474 (inactive),-0.0615 (inactive),0.001,-0.0736,0.717,0.0309,0.439
CCN1C(=O)[C@H]2[C@H]3[C@H](O)[C@H](O)CC(=NOCc4ccccc4)[C@@H]3CC[C@H]2C1=O,-0.0713,-0.672 (inactive),0.855 (inactive),1.42 (inactive),0.479 (inactive),-0.0346,-0.0575,0.962,0.236,0.531
O=C1[C@H]2[C@H]3[C@H](O)[C@H](O)CC(=NOC[C@@H](O)COCc4ccco4)[C@H]3CC[C@H]2C(=O)N1C1CCCCC1,0.257,-2.97 (inactive),-0.925 (inactive),3.33 (inactive),0.279 (inactive),-0.112,0.158,2.07,1.64,1.54
